Compounds with a hit are over-represented: about 3% of the library has one in this group of screens.
hERG WT inh: KCNH2 (human, wildtype) channel inhibition; Q12809; U2OS, BacMam KCNH2, thallium flux FluxOr; hits give low values; activity change, % at 1.84 µM; 340,000 compounds, 0.37% hits;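 active = maximum activity change below -70%; inconclusive = maximum activity change between -70% and -50%; inactive = maximum activity change above -50%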; also: % is scaled to controls: 0 for no effect and ±100 for the full control effect
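U2OS cells were transduced with wild-type KCNH2 virus (2.03 x 10^8 / mL) for 4 h at room temperature, then cultured overnight at 37 C. Thallium flux was read with FluxOr dye. Rate constants were normalized to DMSO controls.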
LDHA inh: inhibitors of human lactate dehydrogenase A. P00338. purified LDHA, NADH/diaphorase-resazurin fluorescence; hits give low values. activity change, % (values are at about 110 or 230 µM). 480,000 compounds, 0.15% hits. AID 1347041; in the data active = activity change below about -30%; inconclusive = mostly about -25% to -30%;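 also: plate controls were DMSO wells for no effect and wells without enzyme for full effect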
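Human LDH5 (2 nM) was incubated with 0.06 mM NADH and 0.2 mM pyruvate for 5 min at room temperature in Tris pH 7.4. Remaining NADH was coupled through diaphorase/resazurin, and resorufin fluorescence was read at 0 and 20 min.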
KCNH2 3.1 block: blocks the human KCNH2 3.1 channel isoform; 340,000 compounds, 0.95% hits; U2OS KCNH2 3.1, thallium flux FluxOr; hits give low values; activity change, % (tested at about 1.8 µM);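 active = maximum activity change below -70%; inconclusive = maximum activity change from -70% to -50%; inactive = maximum activity change above -50%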;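 also: thallium influx rate constant from kinetic fluorescence after stimulation buffer; % is scaled to controls: 0 for no effect and ±100 for the full control effect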
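Kinetic fluorescence (2 min after stimulation buffer) measures Tl+ influx through KCNH2 3.1 expressed by viral transduction in U2OS cells; the rate constant is normalized against DMSO controls serving as positive and negative references.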
ClpP mod: qHTS Assay for Activators of ClpP. 340,000 compounds, 1.9% hits. AID 651965, 2013. ATP-dependent Clp protease proteolytic subunit (Bacillus subtilis (strain 168)), P80244. Potency, µM (titrated, usually from 57.5 µM), for the others: top-dose activity change, negative = active. purified B. subtilis ClpP, FRET peptide cleavage, 20 min; active = well fitted falling curve with a large enough effect; inconclusive = small, poorly fitted or top-dose-only effect; inactive = no such curve, though single readings can be large or run the other way; also: potency is read from the fitted curve at half-maximal effect; the source files actives as falling curves though it sought activators and does not explain the sign; nearly all actives have a fitted effect of over 65% in size
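FRET quenching reversal measured ClpP activation: 10 microg/mL B. subtilis ClpP at pH 8 with the FRET-FV decapeptide, read at 430 nm after 320 nm excitation. The 20-min minus 0-min signal was scaled between DMSO/no-enzyme wells and ADEP (5.8 microM final).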
ALOX12 inh: ALOX12 (human) lipoxygenase inhibition; P18054; purified 12hLO, xylenol orange hydroperoxide absorbance; Potency, µM (titrated, usually from 108 µM), inactives show top-dose activity change, negative = inhibition, actives largely listed as inhibitors; 580,000 compounds, 1.1% hits; AID 1671190; active = well fitted inhibition curve with a large enough effect; inconclusive = small, poorly fitted or top-dose-only effect, or another doubt; inactive = no such curve, though single readings can be large or run the other way; also: potency is read from the fitted curve at half-maximal effect; % is scaled to controls: 0 for no effect and ±100 for the full control effect
Target sequence (P18054 whole entry, looked up): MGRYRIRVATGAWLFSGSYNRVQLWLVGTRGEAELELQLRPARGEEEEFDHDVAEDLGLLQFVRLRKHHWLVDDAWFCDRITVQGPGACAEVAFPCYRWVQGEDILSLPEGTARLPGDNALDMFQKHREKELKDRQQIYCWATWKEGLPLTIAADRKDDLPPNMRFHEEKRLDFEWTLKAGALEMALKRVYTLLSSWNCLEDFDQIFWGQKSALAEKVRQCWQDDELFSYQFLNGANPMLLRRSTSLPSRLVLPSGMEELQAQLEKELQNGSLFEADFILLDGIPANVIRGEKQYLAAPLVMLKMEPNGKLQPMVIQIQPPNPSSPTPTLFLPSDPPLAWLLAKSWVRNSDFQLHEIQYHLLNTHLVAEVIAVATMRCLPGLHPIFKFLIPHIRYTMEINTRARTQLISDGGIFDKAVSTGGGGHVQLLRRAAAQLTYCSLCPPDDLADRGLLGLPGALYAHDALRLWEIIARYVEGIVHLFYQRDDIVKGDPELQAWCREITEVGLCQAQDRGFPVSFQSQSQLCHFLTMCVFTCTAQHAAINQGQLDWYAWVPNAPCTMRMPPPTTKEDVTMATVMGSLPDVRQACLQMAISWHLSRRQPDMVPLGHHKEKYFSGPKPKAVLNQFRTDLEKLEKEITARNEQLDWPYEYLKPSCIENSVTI
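Purified human 12hLO at 150 nM in 25 mM Hepes, 0.01% Triton X-100, pH 7.0, preincubated 15 min at room temperature with compound. Reaction started with 40 uM arachidonic acid, 30 min at room temperature. Hydroperoxide measured by Fe-xylenol orange, 573/405 nm absorbance ratio.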
BCR signal inh: inhibitors of chronic active B-cell receptor signaling; ABC-DLBCL IkBa-CBG/CBR reporter, luminescence ratio, 4 h; Potency, µM (highest dose often 46.1 µM), for inactives: at the highest dose activity change, negative = inhibition, usual class: inhibitors; 340,000 compounds, 0.05% hits; active = well fitted inhibition curve with a large enough effect in the signal ratio, with a control signal flat, not every such curve was filed as active; inconclusive = small, poorly fitted or top-dose-only effect, or effect the other way, or a change in a side signal; the % refers to the signal ratio;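 also: potency is read from the fitted curve at half-maximal effect; plate controls were basal doxycycline-induced cells for no effect and cells given 10 µM MG132 for full effect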
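Concentration-response series (up to 46 uM) were applied to TMD8 dual-reporter cells for 4 h at 37C with doxycycline. Green/red ratio, after filter-overlap correction, defined %Activity; red signal alone was normalised to basal cells and zero luminescence.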
* marks the source's active call; other numbers are inactive results; ? = inconclusive; . = not tested or not shown; ! = not active in a repeat; [ ] = dose if it differs, or a comment.

SMILES	hERG WT inh	LDHA inh	KCNH2 3.1 block	ClpP mod	ALOX12 inh	BCR signal inh
Cc1c(NS(C)(=O)=O)c(=O)n(-c2ccccc2)n1C	0	-2	4	3%	-20%	?
C=CCNc1oc(-c2cccc3ccccc23)nc1C#N	-2	1	?	3.2µM*	?	?
CN1C(=S)SC(N2OC3C(=O)N(c4ccccc4)C(=O)C3C2c2ccc(Cl)cc2)C1(C)C (stereo not given)	4	-4	-10	28µM*	-12%	-1%
CCN(CC(=O)N1c2ccccc2SCC1c1ccccc1)Cc1nc2ccccc2c(=O)[nH]1 (stereo not given)	.	6	.	.	5%	.
Cc1cc(=O)[nH]c2n[nH]c(-c3ccccc3)c12	-2	2	-6	25µM*	1%	?
CC1(C)NC(=O)N(Cc2ncc(-c3cccc(Cl)c3)o2)C1=O	.	5	.	.	4%	.
O=C(Nc1ccc(Cl)cc1)c1c2c(nc3ccccc13)CCCC2	.	-15	.	.	?	.
Oc1ccc(-c2nc3ccccn3c2NCc2ccc3c(c2)OCO3)cc1	16	-4	?	?	71%	?
O=C(O)C(c1c[nH]c2cc(Cl)ccc12)N1CCN(C/C=C/c2ccccc2)CC1 (stereo not given)	.	-5	.	.	45µM*	.
COc1ccc(-c2cc(-c3ccccc3)nc(N3CCCC3)n2)cc1OC	2	5	-2	25µM*	-20%	10%
COCc1nc(C2CCN(C(C)=O)C2)no1 (stereo not given)	.	.	.	.	49%	.
Nc1nc2c(s1)C(c1cccc(F)c1)CC(=O)N2 (stereo not given)	.	.	.	.	16µM*	.
O=C(CSc1ccccc1)Nc1ccc(-c2nc3ccccc3[nH]2)cc1	0	-10	-1	-1%	1%	23%
COc1cc2ccccc2cc1C(=O)O	-1	7	3	?	-4%	16%
Cc1cc(C)n(-c2cc(N3CCN(S(=O)(=O)c4ccc(Br)cc4)CC3)ccc2[N+](=O)[O-])n1	-2	-5	-81*	-2%	-12%	2%
COc1ccc(OC)c(C(=O)COC(=O)c2cc(S(N)(=O)=O)ccc2Br)c1	.	5	.	.	?	.
CC(C)(C)c1ccc(O)c(/C=N\O)c1	2	-7	2	-1%	0%	2%
O=C(Cc1ccc(-n2cccc2)cc1)NCc1cccs1	-10	1	-89*	-1%	0%	?
Cc1ccc2c(=O)cc(C(=O)Nc3nnc(C(C)C)s3)oc2c1C	.	2	.	.	-12%	.
CCN(CC)C(=O)COc1ccc2c(c1)C(=O)CC(C)(C)O2	-5	-20	-5	4%	-10%	-3%
O=C(CN1C(=O)/C(=C\c2ccc(F)cc2)Oc2ccccc21)N1CCN(c2ccccn2)CC1	28	-8	-10	22µM*	?	-1%
COc1cccc(CC(=O)NC2CCCN(Cc3ccc(Cl)cc3)C2)c1 (stereo not given)	25	-8	-13	-21%	?	1%
O=C(CCc1ccccc1)Nc1ccnn1C1CCN(C/C=C/c2ccccc2)CC1	22	2	?	0%	1%	-12%
O=C(CSc1cccc2cccnc12)OCC(=O)c1ccc(Br)cc1	-3	0	2	29%	157%	-2%
CCOc1ccccc1NC(=O)C(c1ccccc1)N1CCN(CC(=O)N2CCCC2)CC1 (stereo not given)	-30	-5	-72*	-2%	8%	?
SMILES	hERG WT inh	LDHA inh	KCNH2 3.1 block	ClpP mod	ALOX12 inh	BCR signal inh
CCn1c(/C=C/c2ccc(O)cc2)nc2ccccc2c1=O	17	-13	-38	-2%	0%	?
Cn1cccc1CN1CCC[C@]2(N[C@H](c3ccccc3)[C@@H]3C(=O)N(Cc4ccccc4)C(=O)[C@@H]32)C1=O	0	2	-4	0%	10µM*	.
CCOc1ccccc1NC(=O)c1ccccc1NC(=O)c1ccco1	-5	-9	2	.	-12%	1%
COc1ccc2oc(C(=O)Nc3nccs3)c(C)c2c1	2	-7	1	.	-5%	?
O=C(NC(=S)Nc1ccccc1N1CCCCC1)c1cccs1	-1	-2	-10	1%	50µM*	1%
Cc1ccc(NC(=O)c2cc(N3C(=O)C=CC3=O)ccc2Cl)cc1C	-7	1	0	3%	3.5µM*	6%
CN(c1ccc(-c2csc(NC3CCCC3)n2)cc1)S(C)(=O)=O	.	-3	.	.	16µM*	.
COc1cc2c(cc1NC(=O)COC(=O)C1CC(=O)N(Cc3ccco3)C1)oc1ccccc12 (stereo not given)	29	-4	4	25µM*	-17%	5%
CCCCC12CN3CC(C)(CN(C1)C(=O)c1ccccc1C3=O)C2=O	.	-1	.	.	28%	.
CN(C)Cc1nc2ccccc2c(=O)n1Cc1nc(-c2cccc([N+](=O)[O-])c2)cs1	5	-4	-42	.	3%	1%
O=C(CSc1ncccc1C(=O)O)NC12CC3CC(CC(C3)C1)C2	1	-1	8	.	22µM*	0%
CSCC(=O)Nc1nn(-c2ccc(F)cc2)c2cccc(N3CCOCC3)c12	.	.	.	.	36%	.
Cn1cc(CN2CCN(Cc3ccccc3)CC2)c(-c2cccc(Cl)c2)n1	7	1	-99*	0%	3%	8%
COc1ccc(CN2CCC(C(=O)c3ccc(Cl)cc3)CC2)cc1	-110*	-2	-97*	1%	1%	-1%
CCCCC(=O)NCc1ccc2c(c1)cc(C)n2C	-4	0	-5	-19%	0%	14%
CCOC(=O)N1CCN(C(=O)c2cn(CC(C)C)c(=O)c3c2c2ccccc2n3C)CC1	-15	-4	2	25µM*	1%	15%
COc1ccc(-c2n[nH]c(=S)n2-c2ccc(C)cc2C)cc1	9	-4	-1	-30%	6.3µM*	-1%
COC(=O)C1=C(C)NC(=O)CC1C(=O)Nc1cc(Cl)ccc1C (stereo not given)	.	-22	.	.	?	.
CC(C)CCN1C(=O)CC[C@]2(C(=O)N(C)Cc3ccco3)CCCC[C@@H]12	.	.	.	.	13%	.
C[S+](=O)([O-])c1ccc(-c2nc(C(=O)N3CCN(c4ncccn4)CC3)n3ccncc23)cc1	.	.	.	.	1%[6.33 µM]	.
Cc1ccc(/C(O)=C2\C(=O)C(=O)N(CCCO)C2c2ccccc2)cc1 (stereo not given)	.	-3	.	.	?	.
CCOC(=O)C1(CCOc2ccccc2)CCN(Cc2ccc(O)c(OC)c2)CC1	?	-6	-75*	-1%	?	-5%

Bioassay records: PubChem, National Center for Advancing Translational Sciences (NCATS)
